Assays:
Assay in all cases: log2 ratio of Biotin-Ahx-Ub-VS probe labelling (fragment/DMSO); higher = less target engagement (more negative = stronger competition), active = hit call of the paper (q ≤ 0.05, log2 ratio ≤ -1)
Conditions in all cases: compound concentration: 200 uM; treatment time: 3 h
ALG13 = target: T1, ALG13 (UniProt Q9NP73)
T1 sequence (whole entry): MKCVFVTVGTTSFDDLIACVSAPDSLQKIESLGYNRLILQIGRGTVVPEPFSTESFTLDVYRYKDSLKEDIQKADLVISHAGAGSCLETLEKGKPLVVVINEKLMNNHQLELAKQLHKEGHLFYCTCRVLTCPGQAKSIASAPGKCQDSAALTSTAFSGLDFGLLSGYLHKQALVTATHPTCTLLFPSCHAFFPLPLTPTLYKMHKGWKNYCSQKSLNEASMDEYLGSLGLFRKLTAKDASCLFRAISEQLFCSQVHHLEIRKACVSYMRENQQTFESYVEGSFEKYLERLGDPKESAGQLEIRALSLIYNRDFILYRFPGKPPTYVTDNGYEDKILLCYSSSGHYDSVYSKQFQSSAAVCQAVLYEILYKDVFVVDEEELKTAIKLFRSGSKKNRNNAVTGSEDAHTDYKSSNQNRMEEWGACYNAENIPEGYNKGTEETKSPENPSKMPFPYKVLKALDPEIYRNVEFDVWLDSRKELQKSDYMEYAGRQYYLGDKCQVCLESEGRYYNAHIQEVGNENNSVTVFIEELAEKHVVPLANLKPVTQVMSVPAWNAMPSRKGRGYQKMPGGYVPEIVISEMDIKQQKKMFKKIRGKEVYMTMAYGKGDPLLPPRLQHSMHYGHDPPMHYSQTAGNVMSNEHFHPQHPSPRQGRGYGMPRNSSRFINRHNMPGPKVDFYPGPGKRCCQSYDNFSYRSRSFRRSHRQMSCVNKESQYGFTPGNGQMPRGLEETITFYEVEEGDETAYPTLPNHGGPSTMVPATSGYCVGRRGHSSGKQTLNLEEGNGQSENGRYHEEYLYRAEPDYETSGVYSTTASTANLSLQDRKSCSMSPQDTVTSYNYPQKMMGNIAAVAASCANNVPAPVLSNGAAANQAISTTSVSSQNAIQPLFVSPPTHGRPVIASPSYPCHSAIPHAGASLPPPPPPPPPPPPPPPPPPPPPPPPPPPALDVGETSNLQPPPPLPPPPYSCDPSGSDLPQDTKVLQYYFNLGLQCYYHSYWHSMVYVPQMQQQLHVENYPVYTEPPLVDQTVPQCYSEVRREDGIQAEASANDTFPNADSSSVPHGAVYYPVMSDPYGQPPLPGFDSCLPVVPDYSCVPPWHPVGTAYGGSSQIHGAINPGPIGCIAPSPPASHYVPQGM
How it was run: (§1)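 Fragment (200 µM) or vehicle was incubated for 3 h with triplicate HEK293T lysate samples of 495 µg, which were then treated with Biotin-Ahx-Ub-VS at 0.5 µM final for 1 h. Labelled DUBs were enriched on NeutrAvidin, digested with LysC and trypsin, and analysed by diaPASEF LC-MS/MS. Values are average log2 fragment/vehicle ratios from an unpaired t-test on global-median-normalised Spectronaut label-free quantities, using proteins with ≥2 unique peptides.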

ATXN3 = ATXN3 (UniProt P54252)
How it was run: as §1

BAP1 = target: T2, BAP1 (UniProt Q92560)
T2 sequence (whole entry): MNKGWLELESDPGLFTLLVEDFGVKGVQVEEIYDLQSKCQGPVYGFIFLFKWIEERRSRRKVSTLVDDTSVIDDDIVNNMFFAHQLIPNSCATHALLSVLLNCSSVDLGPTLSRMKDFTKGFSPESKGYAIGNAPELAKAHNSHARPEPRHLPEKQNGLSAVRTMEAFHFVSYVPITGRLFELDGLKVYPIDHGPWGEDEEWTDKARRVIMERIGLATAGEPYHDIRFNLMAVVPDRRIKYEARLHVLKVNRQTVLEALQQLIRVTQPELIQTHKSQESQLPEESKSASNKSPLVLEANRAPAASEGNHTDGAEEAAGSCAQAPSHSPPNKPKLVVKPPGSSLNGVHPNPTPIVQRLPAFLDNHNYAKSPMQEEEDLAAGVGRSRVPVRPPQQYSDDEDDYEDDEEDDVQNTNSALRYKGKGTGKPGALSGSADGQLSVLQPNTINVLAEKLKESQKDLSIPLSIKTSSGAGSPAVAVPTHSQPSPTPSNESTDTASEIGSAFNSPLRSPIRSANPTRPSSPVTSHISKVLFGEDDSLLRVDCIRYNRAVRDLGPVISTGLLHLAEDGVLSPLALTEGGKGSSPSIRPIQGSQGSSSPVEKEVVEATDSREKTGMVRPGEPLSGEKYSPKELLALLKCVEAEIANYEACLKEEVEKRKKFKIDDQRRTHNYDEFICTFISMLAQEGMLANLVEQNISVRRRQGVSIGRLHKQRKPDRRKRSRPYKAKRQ
How it was run: as §1

EIF3F = EIF3F (UniProt O00303)
How it was run: as §1

EIF3H = EIF3H (UniProt O15372)
How it was run: as §1

FAM105A = target: T3, FAM105A (UniProt Q9NUU6)
T3 sequence (whole entry): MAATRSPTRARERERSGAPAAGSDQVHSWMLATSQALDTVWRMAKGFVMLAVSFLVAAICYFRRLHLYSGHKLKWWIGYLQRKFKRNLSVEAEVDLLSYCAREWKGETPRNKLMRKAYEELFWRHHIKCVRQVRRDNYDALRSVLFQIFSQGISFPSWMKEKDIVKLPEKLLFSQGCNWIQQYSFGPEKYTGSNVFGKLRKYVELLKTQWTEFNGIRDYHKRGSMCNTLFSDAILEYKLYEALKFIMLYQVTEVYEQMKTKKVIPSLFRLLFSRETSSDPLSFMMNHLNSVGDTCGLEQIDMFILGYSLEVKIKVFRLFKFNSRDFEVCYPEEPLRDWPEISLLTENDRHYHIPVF
How it was run: as §1

OTUB1 = OTUB1 (UniProt Q96FW1)
How it was run: as §1

OTUD4 = target: T4, OTUD4 (UniProt Q01804)
T4 sequence (whole entry): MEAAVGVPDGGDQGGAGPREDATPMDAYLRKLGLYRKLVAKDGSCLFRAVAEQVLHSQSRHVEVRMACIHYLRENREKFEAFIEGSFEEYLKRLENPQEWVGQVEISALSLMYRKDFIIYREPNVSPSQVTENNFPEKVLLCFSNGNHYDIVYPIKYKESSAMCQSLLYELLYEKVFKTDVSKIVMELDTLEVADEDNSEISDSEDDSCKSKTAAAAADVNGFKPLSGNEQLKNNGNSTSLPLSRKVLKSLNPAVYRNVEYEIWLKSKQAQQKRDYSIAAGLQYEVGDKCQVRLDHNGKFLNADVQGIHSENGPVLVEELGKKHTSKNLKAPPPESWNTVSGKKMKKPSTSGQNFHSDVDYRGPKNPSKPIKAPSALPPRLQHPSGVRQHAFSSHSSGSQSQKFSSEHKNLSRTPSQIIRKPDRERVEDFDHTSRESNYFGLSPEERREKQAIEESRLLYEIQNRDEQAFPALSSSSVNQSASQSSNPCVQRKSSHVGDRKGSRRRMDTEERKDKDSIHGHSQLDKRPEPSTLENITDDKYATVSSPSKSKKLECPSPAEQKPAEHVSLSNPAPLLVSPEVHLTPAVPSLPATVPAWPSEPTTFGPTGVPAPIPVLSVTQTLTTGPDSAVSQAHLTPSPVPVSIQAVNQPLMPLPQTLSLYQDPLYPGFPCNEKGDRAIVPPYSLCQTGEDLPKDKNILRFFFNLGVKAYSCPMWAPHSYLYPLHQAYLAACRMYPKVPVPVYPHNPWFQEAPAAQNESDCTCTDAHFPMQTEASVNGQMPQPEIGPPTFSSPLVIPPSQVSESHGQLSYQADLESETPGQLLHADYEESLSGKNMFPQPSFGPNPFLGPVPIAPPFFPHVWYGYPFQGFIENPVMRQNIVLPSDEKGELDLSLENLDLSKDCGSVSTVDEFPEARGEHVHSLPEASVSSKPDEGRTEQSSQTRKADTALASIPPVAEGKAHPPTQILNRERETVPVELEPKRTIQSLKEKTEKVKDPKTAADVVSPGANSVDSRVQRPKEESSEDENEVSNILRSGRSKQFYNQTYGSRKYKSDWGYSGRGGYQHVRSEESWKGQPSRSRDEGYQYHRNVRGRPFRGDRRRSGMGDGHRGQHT
How it was run: as §1

OTUD5 = target: T5, OTUD5 (UniProt Q96G74)
T5 sequence (whole entry): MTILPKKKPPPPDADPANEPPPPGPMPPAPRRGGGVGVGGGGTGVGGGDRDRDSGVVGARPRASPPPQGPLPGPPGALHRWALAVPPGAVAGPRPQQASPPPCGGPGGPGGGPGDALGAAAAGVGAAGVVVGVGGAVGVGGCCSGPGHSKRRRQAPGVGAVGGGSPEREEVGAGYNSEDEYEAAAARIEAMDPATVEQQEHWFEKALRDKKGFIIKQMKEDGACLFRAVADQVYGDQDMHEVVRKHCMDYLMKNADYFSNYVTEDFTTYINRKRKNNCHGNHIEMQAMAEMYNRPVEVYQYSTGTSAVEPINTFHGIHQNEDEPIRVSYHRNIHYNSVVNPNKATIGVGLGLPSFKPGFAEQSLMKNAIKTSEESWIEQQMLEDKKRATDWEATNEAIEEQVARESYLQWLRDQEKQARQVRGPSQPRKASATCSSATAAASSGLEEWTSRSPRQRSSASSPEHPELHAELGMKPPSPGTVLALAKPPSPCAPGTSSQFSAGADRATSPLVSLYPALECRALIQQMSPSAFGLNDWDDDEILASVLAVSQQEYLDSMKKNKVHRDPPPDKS
How it was run: as §1

Measured: log2 ratio of Biotin-Ahx-Ub-VS probe labelling

ATXN3, sequence (P54252 whole entry): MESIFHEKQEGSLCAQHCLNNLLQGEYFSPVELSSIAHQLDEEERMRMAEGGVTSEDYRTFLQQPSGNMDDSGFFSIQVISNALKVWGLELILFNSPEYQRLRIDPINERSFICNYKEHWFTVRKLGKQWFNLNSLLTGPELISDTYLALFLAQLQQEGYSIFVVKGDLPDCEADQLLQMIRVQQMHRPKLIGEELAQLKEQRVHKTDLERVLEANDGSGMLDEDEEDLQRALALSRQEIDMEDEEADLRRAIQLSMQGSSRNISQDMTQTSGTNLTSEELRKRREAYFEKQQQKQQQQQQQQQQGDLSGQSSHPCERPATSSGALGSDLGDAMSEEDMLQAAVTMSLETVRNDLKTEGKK
EIF3F, sequence (O00303 whole entry): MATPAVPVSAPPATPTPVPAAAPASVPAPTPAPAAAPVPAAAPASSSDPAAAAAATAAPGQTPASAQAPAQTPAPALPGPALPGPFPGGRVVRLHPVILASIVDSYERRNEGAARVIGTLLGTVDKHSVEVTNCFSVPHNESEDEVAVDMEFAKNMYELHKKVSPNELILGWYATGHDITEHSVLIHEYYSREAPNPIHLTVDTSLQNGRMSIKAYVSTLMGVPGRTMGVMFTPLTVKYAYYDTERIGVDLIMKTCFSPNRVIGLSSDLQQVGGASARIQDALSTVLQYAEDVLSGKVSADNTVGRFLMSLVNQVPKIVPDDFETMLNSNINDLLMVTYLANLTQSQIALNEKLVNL
EIF3H, sequence (O15372 whole entry): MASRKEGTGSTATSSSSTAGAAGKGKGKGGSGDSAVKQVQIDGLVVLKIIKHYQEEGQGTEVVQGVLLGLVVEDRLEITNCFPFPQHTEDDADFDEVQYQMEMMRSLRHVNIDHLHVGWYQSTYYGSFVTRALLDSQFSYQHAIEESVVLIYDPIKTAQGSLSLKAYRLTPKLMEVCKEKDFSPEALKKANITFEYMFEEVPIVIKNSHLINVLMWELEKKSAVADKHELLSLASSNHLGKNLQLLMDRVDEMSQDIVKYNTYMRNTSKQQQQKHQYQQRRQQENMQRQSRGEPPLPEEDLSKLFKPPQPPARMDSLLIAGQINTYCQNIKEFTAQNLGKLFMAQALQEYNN
OTUB1, sequence (Q96FW1 whole entry): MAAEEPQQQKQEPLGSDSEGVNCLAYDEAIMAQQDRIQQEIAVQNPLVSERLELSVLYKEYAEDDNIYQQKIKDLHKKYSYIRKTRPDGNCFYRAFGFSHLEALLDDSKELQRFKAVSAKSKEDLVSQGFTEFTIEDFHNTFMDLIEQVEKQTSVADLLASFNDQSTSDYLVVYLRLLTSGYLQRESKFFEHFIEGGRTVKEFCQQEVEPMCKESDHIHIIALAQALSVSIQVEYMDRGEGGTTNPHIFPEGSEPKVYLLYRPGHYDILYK

O=C(CCl)N1CCOC2(CCC2)C1
inactive: ALG13 -0.352 | ATXN3 -0.0796 | BAP1 -0.352 | EIF3F -0.125 | EIF3H 0.226 | FAM105A -0.0758 | OTUB1 -0.141 | OTUD4 -0.57 | OTUD5 -0.148

From the supplement of paper PMC11732987, “Enantioselective OTUD7B fragment discovery through chemoproteomics screening and high-throughput optimisation” (Communications Chemistry, 2025)
